# Measured values reported in PubChem BioAssay AID2012 (Sanford-Burnham Center for Chemical Genomics, 2009).
# The campaign covered roughly 290,000 compounds. About 2,700 (0.93%) were called active. How the calls were made is not given here. Only a selection was taken, and actives are over-represented in it overall.
# Target: Eukaryotic translation initiation factor 4H (Homo sapiens) (UniProt Q15056)
# Assay: eIF4H binding inhibition – biochemical, uHTS, fluorescence polarization, translation initiation inhibitor project, primary screen (AID 2012);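 further: calls also rest on retests at 20 µM and on dose response follow-up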
# Settings: eIF4H fluorescence polarization binding assay, stronger effect = higher value
Structure (SMILES),inhibition (at 35 µM),"inhibition (confirmation average, at 20 µM)"
CCCCC(=O)N/N=C/c1c(O)n(CCC2=CCCCC2)c(=O)[nH]c1=O,26.1% (inactive),
O=C1NC(=O)N(CCc2ccc(F)cc2)C(=O)/C1=C/C=C/c1ccccc1,4.2% (inactive),
O=C(Cc1ccc(Cl)cc1)NCCN1CCN(C(=O)Cc2ccc(Cl)cc2)CC1,-0.4% (inactive),
Cc1cccc(N2C(=O)NC(=O)/C(=C\c3cnn(-c4ccccc4)c3)C2=O)c1,-2.6% (inactive),
O=c1[nH]c(=O)n(CCc2ccccc2)c(O)c1/C=N/N1CCOCC1,3.3% (inactive),
COc1cccc(N2C(=O)NC(=O)/C(=C\c3ccc([N+](=O)[O-])s3)C2=O)c1,73.8% (active),101%
CCCCC(=O)N/N=C/c1c(O)n(-c2ccccc2)c(=O)[nH]c1=O,12.9% (inactive),
CC1CCC(N(C)C2CCN(C)CC2)CC1 (stereo not given),-3.9% (inactive),
Cc1ccc(C2CN(C)CC2C(=O)c2ccc(F)cc2)cc1 (stereo not given),-1.4% (inactive),
COc1ccc(CNCCc2ccc3c(c2)OCO3)c(OC)c1OC,18.8% (inactive),
COc1ccc(N=Cc2c(O)n(C)c(=O)[nH]c2=O)cc1,35.4% (inactive),
O=c1[nH]c(=O)n(Cc2ccccc2)c(O)c1/C=N/Nc1c(F)c(F)c(F)c(F)c1F,92.3% (active),
COc1cccc(OC)c1C(=O)NC(=S)N1C[C@H]2C[C@H](C1)c1cccc(=O)n1C2,-6.5% (inactive),
CCN(CC)C(=O)c1ccc(NC(=O)c2sccc2-c2ccccc2)cc1,-5.8% (inactive),
O=C(O)COc1ccccc1/C=C1\C(=O)NC(=O)N(CCC2=CCCCC2)C1=O,94% (active),
O=C(N/N=C/c1c(O)n(Cc2ccccc2)c(=O)[nH]c1=O)c1ccccc1,74.3% (active),67.6%
O=C1NC(=O)N(c2ccccc2)C(=O)/C1=C/c1ccc([N+](=O)[O-])s1,70.5% (inactive),22.6%
CN(C)S(=O)(=O)c1cc(C(=O)N2CCC(C(=O)O)(c3ccccc3)CC2)ccc1Cl,-1.5% (inactive),
COc1ccc(CNCCc2c[nH]c3ccccc23)cc1OC,-0.9% (inactive),
CN(C)c1ccc(/C=C2\CC3C4CC=C5CC(O)CCC5(C)C4CCC3(C)C2=O)cc1 (stereo not given),3.9% (active),87.3%
CCN1C(=O)C(=Cc2c(C)n(CC(=O)NCC3CCCO3)c3ccccc23)C(=O)N(CC)C1=S (stereo not given),48.5% (inactive),
Cc1cccc(NC(=O)N2CC3CC(C2)c2cccc(=O)n2C3)c1 (stereo not given),-1.5% (inactive),
CCCCn1c(=O)c(C(=O)Nc2ccccc2Cl)c(O)c2ccccc21,-6% (inactive),
O=C(N/N=C/c1c(O)n(C2CC2)c(=S)[nH]c1=O)c1ccccc1,10.1% (inactive),
O=c1[nH]c(=O)n(CCc2ccc(F)cc2)c(O)c1/C=N/N1CCCCC1,-3.1% (inactive),
Cc1nc2ccccc2c(=O)n1-c1ccc(Cl)cc1Cl,1.9% (inactive),
